# High-throughput results from PubChem.
# TDP1 cell noCPT – qHTS for Inhibitors of human tyrosyl-DNA phosphodiesterase 1 (TDP1): qHTS in cells in absence of CPT | DT40 Tdp1-/- hTDP1 cells, no CPT, ATP luminescence, 48 h | Potency, µM (highest dose often 46.2 µM), for the others: at the highest dose activity change, negative = growth inhibition, most hits filed as inhibitors | 420,000 compounds, 15% hits | AID 686978, 2013; further: potency means the concentration at half of the fitted maximal effect; nearly all actives have a fitted effect of over 55% in size
#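 Readout: luminescence from CellTiter-Glo after 30 min in the dark at RT. Cells: DT40 Tdp1-/- with stable hTDP1, 400/well. Exposure: compounds alone, ≥48 hr, 37 °C.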
# HT1080 IDH1KD tx – qHTS for induction of synthetic lethality in tumor cells producing 2HG: qHTS for the HT-1080-IDH1KD cell line. HT-1080 IDH1 knockdown viability, ATP luminescence, 48 h. Potency, µM (highest dose often 46.1 µM), for inactives: top-dose activity, negative = toxicity, hits mostly cytotoxic. 360,000 compounds, 2% hits. AID 686971, 2013;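 further: potency means the concentration at half of the fitted maximal effect; 0% = DMSO wells and -100% = cell-free medium wells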
#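 CellTiter-Glo luminescence after 48 h compound exposure at 37 degrees C of IDH1-knockdown HT-1080 cells in 5% FBS RPMI. %Activity scaled between DMSO wells and cell-free media wells, with curves fitted and assigned curve classes.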
# IL-1B inflam inh – qHTS for Inhibitors of Inflammasome Signaling: IL-1-beta AlphaLISA Primary Screen; 360,000 compounds, 4.7% hits; THP-1 LPS/ATP IL-1B secretion, AlphaLISA, 16 h; stronger effect = lower value; activity change, % at 57.5 µM; in the data active means activity change below about -50%; inconclusive means mostly about -30% to -49%
#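 Secreted IL-1B measured by AlphaLISA bead assay after 16 h compound exposure of THP-1 cells; compounds (final up to 57.5 uM) added 1 h before LPS (250 ng/mL) and ATP (1.25 mM) stimulation; lower signal means less secretion.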
# ALOX12 inh – Primary qHTS assay for inhibitors of human arachidonate 12S-lipoxygenase (ALOX12): Round 2; Potency, µM (doses to about 108 µM), for the others: top-dose activity change, negative = inhibition, actives largely listed as inhibitors; 580,000 compounds, 1.1% hits; AID 1671190, 2021; purified 12hLO, xylenol orange hydroperoxide absorbance; further: potency means the concentration at half of the fitted maximal effect
# Target sequence (P18054 whole entry, looked up): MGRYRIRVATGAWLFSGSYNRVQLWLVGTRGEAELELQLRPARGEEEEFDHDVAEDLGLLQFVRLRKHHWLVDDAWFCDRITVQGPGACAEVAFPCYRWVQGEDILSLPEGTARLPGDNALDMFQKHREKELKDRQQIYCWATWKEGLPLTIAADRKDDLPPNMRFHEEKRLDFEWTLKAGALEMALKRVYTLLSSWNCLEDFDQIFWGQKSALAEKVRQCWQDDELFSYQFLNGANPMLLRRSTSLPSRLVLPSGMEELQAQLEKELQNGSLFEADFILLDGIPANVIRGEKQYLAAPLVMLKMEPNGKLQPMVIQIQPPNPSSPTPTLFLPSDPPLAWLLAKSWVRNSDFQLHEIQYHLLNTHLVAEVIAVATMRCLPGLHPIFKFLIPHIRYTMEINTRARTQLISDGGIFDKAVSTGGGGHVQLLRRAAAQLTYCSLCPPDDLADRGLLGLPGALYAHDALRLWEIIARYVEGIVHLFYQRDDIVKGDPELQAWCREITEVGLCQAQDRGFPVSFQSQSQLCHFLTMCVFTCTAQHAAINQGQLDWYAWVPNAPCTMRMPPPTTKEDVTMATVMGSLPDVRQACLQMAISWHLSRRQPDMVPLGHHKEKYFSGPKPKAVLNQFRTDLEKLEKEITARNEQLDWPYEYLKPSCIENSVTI
#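 Hydroperoxide product was detected by ferrous iron/xylenol orange as the 573 to 405 nm absorbance ratio. Arachidonic acid at 40 uM (final) was turned over for 30 min at room temperature by 150 nM human 12hLO, pH 7.0 Hepes buffer, after 15 min compound preincubation.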
# DT40 TDP1 CPT – qHTS for Inhibitors of human tyrosyl-DNA phosphodiesterase 1 (TDP1): qHTS in cells in presence of CPT; 420,000 compounds, 12% hits; chicken DT40 Tdp1-/-;hTDP1 cells + 20 nM CPT, ATP luminescence, 48 h; Potency, µM (highest dose often 46.2 µM), inactives show at the highest dose activity change, negative = growth inhibition, hits mostly inhibitors; further: potency means the concentration at half of the fitted maximal effect; nearly all actives have a fitted effect of over 55% in size
#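 Cell growth measured by CellTiter-Glo luminescence after a minimum 48 h, 37 C compound exposure with 20 nM CPT in Tdp1-knockout DT40 cells stably expressing hTDP1, seeded 400/well; qHTS titration format.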
# HT1080NT lethal – qHTS for induction of synthetic lethality in tumor cells producing 2HG: qHTS for the HT-1080-NT fibrosarcoma cell line; HT-1080-NT fibrosarcoma viability, CellTiter-Glo ATP luminescence, 48 h; 360,000 compounds, 1.6% hits; Potency, µM (top dose mostly 46.1 µM), inactives show top-dose activity, negative = less viability, hits mostly cytotoxic;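 further: NT is the 2HG producing partner of a matched IDH1 knockdown line; potency means the concentration at half of the fitted maximal effect; 0% = DMSO-treated cells and -100% = media-only wells without cells; nearly all actives have a fitted effect of over 55% in size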
#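 Toxicity toward the 2HG-producing NT line was scored as %Activity, normalised to DMSO and no-cell wells, from CellTiter-Glo luminescence after 48 hours' treatment.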
# Active calls of the source: *; ? = inconclusive; . = no result given; [ ] = dose if it differs, or a comment. Many of the other results were omitted from the sample, so hits are more common in it than they were. Unless noted, the call rests on the fitted dose curve; in most records, active means well fitted curve in the direction sought with a large enough effect; inconclusive means small, poorly fitted or top-dose-only effect, or another doubt; inactive means no such curve, though single readings can be large; an effect the other way counts as inactive or inconclusive. Unless noted, on the % scale 0 is the no-effect control and ±100 the full control effect.
SMILES,TDP1 cell noCPT,HT1080 IDH1KD tx,IL-1B inflam inh,ALOX12 inh,DT40 TDP1 CPT,HT1080NT lethal
C[C@@H]1CN(Cc2ccc3c(c2)CN(C(=O)c2ccc(Oc4ccccc4)o2)CCO3)C[C@H](C)O1,12µM*,.,.,13%,-14%[9.04 µM],.
COc1ccc(Cn2c3c(c(=O)n2Cc2ccccc2)CCN(C(=O)c2nc4ccccc4[nH]2)C3)cc1,.,.,.,-19%,.,.
COc1cc(C2C3CN(C)CC=C3C(C#N)=C(N)C2(C#N)C#N)ccc1OC(C)C (configuration not stated),-27%,-10%,-11,-22%,-29%,-4%
O=C(N/N=C/C=C/c1ccccc1[N+](=O)[O-])c1cc(-c2ccccc2)n[nH]1,15µM*,-19%,0,4%,16µM*,-23%
Cc1csc(NC(=O)Cc2ccc(Br)cc2)n1,-6%,-10%,-9,18%,8%,-23%
CCc1cccc(NC(=O)N2CCC(n3cnnc3C3CC3)C2)c1 (configuration not stated),.,.,.,1%,.,.
COC(=O)c1cc2c(n1S(=O)(=O)c1ccc(C)cc1)C(=O)C(=O)c1[nH]cc(C(=O)OCc3ccccc3)c1-2,1.6µM*,3.7µM*,-85*,.,0.82µM*,9.2µM*
COc1ccc(-c2nc(Cn3c(SCc4ccccc4F)nc4ccncc43)c(C)o2)cc1,15µM*,?,3,15%,?,-22%
CCOC(=O)c1c(NC(=S)NNS(=O)(=O)c2ccc(Br)cc2)sc2c1CCCCC2,-26%,1%,22,32µM*,-2%,-3%
Cc1cccc(NC(=O)c2c(F)c(F)c(F)c(F)c2F)c1,18%,-1%,-5,-29%,-6%,-1%
O=C(Nc1ccc(N2CCCCCC2)cc1)c1ccccc1Cl,16µM*,8.2µM*,?,-64%,13µM*,12µM*
O=[S@]1Oc2ccccc2-c2ccccc21,13µM*,-12%,?,?,?,2%
CN1CCc2c(OCC(=O)N3CCCc4ccccc43)cccc2C1=O,29µM*,1%,1,9%,-25%,-6%
CCC(=O)Nc1ccccc1C(=O)OCc1ccc(C(=O)c2ccccc2)cc1,?,-7%,7,-10%,21µM*,-5%
Cc1ccc(N(Cc2cc3ccccc3[nH]c2=O)C(=O)c2cccs2)cc1C,18µM*,17%,-28,-15%,?,14%
CCOC(=O)CSC1=N/C(=C\c2ccc(OC)c(OC)c2)C(=O)N1C,?,-2%,-19,-11%,26µM*,1%
CCCCn1cc(S(=O)(=O)c2ccc(OC)cc2)c(=O)c2cc(F)c(N3CCCC3)cc21,10µM*,.,.,-12%,12µM*,.
Cn1c(=O)n(C)c2cc(N3CCCCC3)c(NC(=O)COc3ccc(Cl)cc3)cc21,.,.,.,-6%,.,.
CC1CC(C)CN(C(=O)c2nn(C)c3c2CSc2ccccc2-3)C1 (configuration not stated),23µM*,1%,-28,37%,?,7%
CCOc1cccc(-c2nn(-c3ccccc3)cc2/C=C(/C#N)C(=O)NCCCn2ccnc2)c1,?,?,-99*,-16%,?,26µM*
CCCN1C(=O)Cc2cc(C(=O)NCc3ccc(F)cc3F)ccc21,.,.,.,19%,.,.
COCOc1cccc(CN2CCC2(C)C(=O)Nc2ccc(OC)c(OC)c2)c1 (configuration not stated),23µM*,20%,-8,5%,16µM*,-10%
Cc1cc(SCc2ccc(Cl)c(Cl)c2)nc2ccc(F)cc12,.,.,.,-13%,.,.
Cc1ccccc1OCCn1cc(C(=O)C2CC2)c2ccccc21,.,.,.,1%,.,.
CC(=O)c1ccc(NC(=O)CCc2c(C)nc3c(c2C)c(=O)n(C)c(=O)n3C)cc1,?,.,.,-17%,-10%,.
SMILES,TDP1 cell noCPT,HT1080 IDH1KD tx,IL-1B inflam inh,ALOX12 inh,DT40 TDP1 CPT,HT1080NT lethal
CC(=O)NC[C@H]1OC[C@@H](NCC(C)(C)C)[C@@H]1O,.,.,.,-8%[176 µM],.,.
COCCNC(=O)/C(C#N)=C/c1c(N2CCN(C)CC2)nc2ccccn2c1=O,-6%,17%,-18,.,0%,1%
O=C(Nc1cc(=O)[nH]c2nc(C(F)(F)F)nn12)c1ccc(Cl)cc1Cl,.,.,.,25µM*,.,.
COc1ccc(C(=O)N2CCc3c([nH]c4ccccc34)C2C(F)(F)F)cc1 (configuration not stated),?,9%,-8,159%,?,-2%
Cc1cc(NS(=O)(=O)c2ccc(NC(=O)c3oc4ccc(F)cc4c3C)cc2)nc(C)n1,.,.,.,-17%,.,.
COc1ccc(CN2C(=O)CN(C3CCCCCC3)C(=O)C2c2ccc(OC)c(OC)c2)cc1 (configuration not stated),-24%,17%,-14,-30%,?,16%
CC[C@]12c3[nH]c4cc(-c5ccco5)ccc4c3CCN1C(=O)[C@@H](CC(=O)NCc1ccc(OC)c(OC)c1)C[C@@H]2C(=O)N1CCN(C(=O)C2CC2)CC1,?,1%,?,?,?,9%
CC(=O)Nc1ccc(NC(=O)CN2C(=O)NC3(CCCCCCC3)C2=O)cc1,?,11%,22,-3%,-16%,2%
COc1ccc(-c2nc(C3CC3)nc3c2CCN(Cc2ccc(C(F)(F)F)cc2)CC3)cc1,.,.,.,3%[6.33 µM],.,.
Fc1ccccc1NC(=S)NC1CCCC1,23µM*,-1%,12,?,?,-2%
CCOc1ccc(-c2cc(C(=O)N3CCN(c4cc(Cl)ccc4C)CC3)c3ccccc3n2)cc1,0%,.,.,-5%,-4%,.
O=C(CNc1cccc(S(=O)(=O)N2CCCC2)c1)Nc1ccc(C(F)(F)F)cc1,15µM*,-26%,?,?,16µM*,-18%
CCc1cccc(NC(=O)c2n[nH]c(=O)c3ccccc23)c1,.,.,.,4%,.,.
CCOC(=O)Nc1nc2ccc(Cn3cccc3)cc2[nH]1,0.58µM*,?,29,?,0.82µM*,3.3µM*
COc1cc(C(=O)NCCCN2CCCC2=O)ccc1OCc1ccc(Cl)cc1Cl,18µM*,6%,-52*,?,13µM*,11%
O=C(NC1CCN(Cc2cccc(C(F)(F)F)c2)CC1)C1CC=CCC1 (configuration not stated),.,.,.,-2%,.,.
Cc1ccc(C)c(NC(=O)N2CCCC(Cn3c(C4CC4)nc4cccnc43)C2)c1 (configuration not stated),.,.,.,-1%,.,.
